We go through 40 molecules from PubChem BioAssay (NCATS).

The structures appear in SMILES notation. Records with an inconclusive call do not appear. Entries that show only a call come without a potency. The source made the active and inactive calls. Calls come from the whole dose curve; as a rule, active = well fitted curve in the direction sought with a large enough effect; inconclusive = small, poorly fitted or top-dose-only effect, or another doubt; inactive = no such curve, though single readings can be large; an effect the other way counts as inactive or inconclusive.

Chain of Cytochrome P450 3A4 (Homo sapiens) (P08684 whole entry, looked up): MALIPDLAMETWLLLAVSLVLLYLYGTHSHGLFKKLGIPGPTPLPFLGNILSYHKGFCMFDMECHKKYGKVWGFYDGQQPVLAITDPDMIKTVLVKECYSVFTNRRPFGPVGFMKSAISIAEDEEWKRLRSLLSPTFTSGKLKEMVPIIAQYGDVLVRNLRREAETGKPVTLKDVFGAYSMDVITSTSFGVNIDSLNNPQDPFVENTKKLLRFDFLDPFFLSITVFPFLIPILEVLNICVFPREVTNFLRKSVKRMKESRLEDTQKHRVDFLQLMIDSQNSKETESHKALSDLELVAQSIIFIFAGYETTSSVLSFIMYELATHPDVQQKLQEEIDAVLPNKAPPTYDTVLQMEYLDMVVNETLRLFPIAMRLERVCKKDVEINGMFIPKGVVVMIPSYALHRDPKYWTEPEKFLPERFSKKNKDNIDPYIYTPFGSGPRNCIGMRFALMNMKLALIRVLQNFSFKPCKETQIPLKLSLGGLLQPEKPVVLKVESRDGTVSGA

For the first assay, the target named is Cytochrome P450 3A4 (Homo sapiens) (UniProt P08684). In words: qHTS Assay for Inhibitors and Substrates of Cytochrome P450 3A4 (AID 884). Note: nearly all actives have a fitted effect of over 50% in size. The note with it: recombinant CYP3A4, Luciferin-PPXE luminescence; series mostly up to 57.1 µM. The procedure, abridged:
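20 nM human CYP3A4 with 25 uM Luciferin-PPXE (at KM) in 200 mM KPO4, preincubated 10 min with compound; NADPH regeneration started a 60 min RT reaction. Luciferin detected by luminescence, normalized to 57 uM ketoconazole as full inhibition.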
On the technique in general: Quantitative high-throughput screening tests each substance at several concentrations.
With `C=C1C(=O)C23C(O)C1CCC2[C@]12COC3(O)C(O)C1C(C)(C)CC[C@H]2O` (stereo partly drawn), the Potency result was “inactive”.

On to `CC(CCC(=O)O)C1CCC2C3C(=O)CC4CC(=O)CC[C@@]4(C)C3CC(=O)[C@]12C` (stereo partly drawn), for which the Potency entry was “inactive”. Still for that read-out and setting: with `CSCCC(N)C(=O)NC(CC(C)C)C(=O)NC(Cc1ccccc1)C(=O)O` (stereo not drawn) the entry was “inactive”; with `CC(=O)c1ccc[nH]1`, “inactive”; with `Cc1onc(-c2c(Cl)cccc2Cl)c1C(=O)NC1C(=O)N2C1SC(C)(C)C2C(=O)O` (stereo not drawn), “inactive”. The same measure, in the same setting: with `COc1cc2ccc(=O)oc2c(OC)c1OC` the entry was “inactive”; with `Cc1cc(O)c(C)c(O)c1C(=O)O`, “inactive”. Still for that read-out and setting: with `C=C1c2cccc(O)c2C(O)=C2C(=O)[C@]3(O)C(O)=C(C(N)=O)C(=O)C(N(C)C)C3C(O)C12` (stereo partly drawn) the entry was “inactive”; with `C[C@@]12CCC(OC(=O)c3ccccc3)CC1CCc1ccccc12` (stereo partly drawn), “inactive”. As to `Nc1nc(=O)n(C2OC(CO)C(O)C2O)cc1Cl` (stereo not drawn), the Potency entry was “inactive”. Same read-out and setting: with `CO[C@@]1(NC(=O)Cc2cccs2)C(=O)N2C(C(=O)O)=C(COC(N)=O)CSC21` (stereo partly drawn) the entry was “inactive”. As to `CC(=O)OCC(=O)[C@@]1(O)CCC2C3CCC4=CC(=O)CC[C@]4(C)C3C(=O)C[C@]21C` (stereo partly drawn), the Potency result was “inactive”.

`COC(=O)C1OC(=O)C2OC23[C@]2(C)C(OC(C)=O)CC4C(C)(C)C(=O)CC[C@]4(C)C2CC[C@@]13C` (stereo partly drawn): the Potency entry is “inactive”.

For `O=C(O)C(S)[C@@H](S)C(=O)O` (stereo partly drawn), the Potency result was “inactive”. On the same count and under the same terms, with `O=c1c(-c2ccc(O)cc2)coc2c(C3OC(CO)C(O)C(O)C3O)c(O)ccc12` (stereo not drawn) the entry was “inactive”.

Take `O=C(O)c1cc2ccccc2[nH]1`: the Potency result is “inactive”. Same read-out and setting: with `Nc1ncnc2c1[nH]c(=O)n2C1CC(O)C(CO)O1` (stereo not drawn) the entry was “inactive”. Turning to `O=C(O)/C=C/C=C/c1ccccc1`, the Potency result was “inactive”.

Take `CCC1OC(=O)C(C)[C@@H](O[C@H]2C[C@@](C)(OC)C(O)C(C)O2)C(C)[C@@H](O[C@@H]2OC(C)CC(N(C)C)C2O)[C@@](C)(O)CC(C)C2NC(COCCOC)O[C@H](C2C)[C@@]1(C)O` (stereo partly drawn): the Potency result was “inactive”. Take `CC1O[C@@H](O[C@@H]2C(O)C[C@H](O[C@@H]3C(O)C[C@@H](OC4CC[C@@]5(C)C6CC[C@]7(C)C(C8=CC(=O)OC8)CC[C@@]7(O)C6CC[C@@H]5C4)OC3C)OC2C)CC(O)[C@H]1O` (stereo partly drawn): the Potency result is “inactive”. Regarding `NC1C(O)OC(CO)[C@@H](O)[C@@H]1O[C@H]1O[C@@H](C(=O)O)C(O)C(O)C1O` (stereo partly drawn), the Potency result was “inactive”. Take `CC1(C)CC[C@]2(C(=O)O)CC[C@@]3(C)C(=CCC4[C@@]5(C)CCC(O)C(C)(C)C5CC[C@@]43C)C2C1` (stereo partly drawn): the Potency result is “inactive”. Still for that read-out and setting: the entry for `NC(=O)c1ccc[n+]([C@@H]2OC(COP(=O)([O-])OP(=O)(O)OCC3OC(n4cnc5c(N)ncnc54)C(O)C3O)C(O)C2O)c1` (stereo partly drawn) is “inactive”; for `CC1CC[C@@]23CCC4(C)[C@@]5(C)CCC6C(C)(C)C(=O)CC[C@@]6(C)C5C=C[C@@]4(OC2=O)C3C1C` (stereo partly drawn) it is “inactive”; for `Nc1ncnc2c1nc(Br)n2C1OC(CO)C(O)C1O` (stereo not drawn) it is “inactive”. Still for that read-out and setting: with `CN(N=O)C(=O)N[C@H]1C(O)C(O)C(CO)O[C@@H]1O` (stereo partly drawn) the entry was “inactive”; with `C[C@]12CCC(=O)C=C1CCC1C2C(O)C[C@]2(C)C1CC[C@]2(O)C(=O)COC(=O)CCC(=O)O` (stereo partly drawn), “inactive”. Turning to `Nc1nc2c(ncn2C2CC(O)C(CO)O2)c(=O)[nH]1` (stereo not drawn), the Potency entry was “inactive”.

Turning to `COc1cc(C(C)=O)cc(OC)c1O`, the Potency result is “inactive”. With `Cn1c(=O)[nH]c(=O)c2[nH]cnc21`, the Potency entry is “inactive”.

For the next assay the target is unchanged. Briefly: qHTS Assay for Activators of Cytochrome P450 3A4 (AID 885). Note: nearly all actives have a fitted effect of over 65% in size. As to conditions: recombinant CYP3A4, Luciferin-PPXE luminescence, 60 min; series mostly up to 57.1 µM. The procedure, abridged:
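20nM CYP3A4 + 25uM Luciferin-PPXE (=KM), 200mM KPO4; cpd 10 min RT; NADPH regen, 60 min RT; stop w/ detection buffer, 20 min; luminescence. Normalized to 57 uM ketoconazole.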
Regarding `COc1ccc(-c2cc(=O)c3cc(OC)ccc3o2)cc1`, the Potency entry is “inactive”. Consider `COC1=CC(=O)C=C(OC)C1=O`, for which the Potency result is “inactive”. Same read-out and setting: with `Oc1ccc2c(c1)OCC1c3cc4c(cc3OC21)OCO4` (stereo not drawn) the entry was “inactive”; with `COc1cc2c(cc1OC)C(=O)OC2`, “inactive”; with `C=C1C([C@@]2(C)C(OC(C)=O)CC(=O)O[C@@](C)(COC(C)=O)C2CC(=O)OC)C(OC=O)C(OC(=O)C(O)C(C)CC)[C@]2(C)C(c3ccoc3)CC(=O)C12O` (stereo partly drawn), “inactive”. As to `COC(=O)c1c(C)cc(O)cc1O`, the Potency entry is “inactive”. The same measure, in the same setting: with `Cc1cc(=O)oc2cc(O)c(O)cc12` the entry was “inactive”. Regarding `COC(=O)CC1[C@@]2(C)C[C@]34OC5(C)OC6(C7CC(=O)OC(c8ccoc8)[C@]7(C)CCC6(O5)[C@]13C)C(OC(C)=O)[C@]4(OC(C)=O)C2OC(C)=O` (stereo partly drawn), the Potency entry was “inactive”. As for `CC1CC2C3CCC4=CC(=O)C=C[C@@]4(C)[C@]3(F)C(O)C[C@]2(C)[C@]1(O)C(=O)COP(=O)(O)O` (stereo partly drawn), the Potency entry is “inactive”. As for `COc1cc(OC)c2c(=O)c(-c3ccccc3)c(C)oc2c1OC`, the Potency result was “inactive”.

System in another assay: not listed separately
In words: Confirmation and Secondary Assay for Modulators of Hemoglobin Beta Chain Splicing at IVS2 654 locus (AID 910).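 Note: per-well total GFP intensity by laser scanning cytometry after 2-day treatment.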 The note with it: HeLa EGFP-654 splicing reporter, GFP fluorescence, 48 h; series mostly up to 46.1 µM. The procedure, abridged: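 HeLa cells stably carrying EGFP interrupted by mutant beta-globin IVS2-654 intron (CMV-driven) were treated with compound for 2 days at 37C; corrected splicing was scored as total peak GFP intensity per well (488 nm excitation, 500-520 nm emission).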
Take `C=C1C(=O)C23C(O)C1CCC2[C@]12COC3(O)C(O)C1C(C)(C)CC[C@H]2O` (stereo partly drawn): the result was inactive. As to `CSCCC(N)C(=O)NC(CC(C)C)C(=O)NC(Cc1ccccc1)C(=O)O` (stereo not drawn), the molecule was classed as inactive.

Turning to `CC(=O)c1ccc[nH]1`, the result was inactive. Regarding `COc1ccc(-c2cc(=O)c3cc(OC)ccc3o2)cc1`, the molecule was called inactive.

Consider `COc1cc2ccc(=O)oc2c(OC)c1OC`, for which the molecule was classed as inactive. On to `Cc1cc(O)c(C)c(O)c1C(=O)O`, for which the result was inactive. The same measure, in the same setting: with `C=C1c2cccc(O)c2C(O)=C2C(=O)[C@]3(O)C(O)=C(C(N)=O)C(=O)C(N(C)C)C3C(O)C12` (stereo partly drawn) the entry was “inactive”; with `C[C@@]12CCC(OC(=O)c3ccccc3)CC1CCc1ccccc12` (stereo partly drawn), “inactive”.

Take `COC1=CC(=O)C=C(OC)C1=O`: the molecule was called inactive. Regarding `Nc1nc(=O)n(C2OC(CO)C(O)C2O)cc1Cl` (stereo not drawn), the call was inactive. In the case of `Oc1ccc2c(c1)OCC1c3cc4c(cc3OC21)OCO4` (stereo not drawn), the molecule was called inactive.

As to `COc1cc2c(cc1OC)C(=O)OC2`, the result was inactive. For `C=C1C([C@@]2(C)C(OC(C)=O)CC(=O)O[C@@](C)(COC(C)=O)C2CC(=O)OC)C(OC=O)C(OC(=O)C(O)C(C)CC)[C@]2(C)C(c3ccoc3)CC(=O)C12O` (stereo partly drawn), the molecule was called inactive. Take `COC(=O)C1OC(=O)C2OC23[C@]2(C)C(OC(C)=O)CC4C(C)(C)C(=O)CC[C@]4(C)C2CC[C@@]13C` (stereo partly drawn): the molecule was classed as inactive. Same read-out and setting: the entry for `COC(=O)c1c(C)cc(O)cc1O` is “inactive”; for `Cc1cc(=O)oc2cc(O)c(O)cc12` it is “inactive”. Still for that read-out and setting: with `O=C(O)c1cc2ccccc2[nH]1` the entry was “inactive”.

As to `COC(=O)CC1[C@@]2(C)C[C@]34OC5(C)OC6(C7CC(=O)OC(c8ccoc8)[C@]7(C)CCC6(O5)[C@]13C)C(OC(C)=O)[C@]4(OC(C)=O)C2OC(C)=O` (stereo partly drawn), the molecule was called inactive. On the same count and under the same terms, the entry for `O=C(O)/C=C/C=C/c1ccccc1` is “inactive”. As to `CC1CC2C3CCC4=CC(=O)C=C[C@@]4(C)[C@]3(F)C(O)C[C@]2(C)[C@]1(O)C(=O)COP(=O)(O)O` (stereo partly drawn), the result was inactive. Same read-out and setting: the entry for `CCC1OC(=O)C(C)[C@@H](O[C@H]2C[C@@](C)(OC)C(O)C(C)O2)C(C)[C@@H](O[C@@H]2OC(C)CC(N(C)C)C2O)[C@@](C)(O)CC(C)C2NC(COCCOC)O[C@H](C2C)[C@@]1(C)O` (stereo partly drawn) is “inactive”; for `CC1O[C@@H](O[C@@H]2C(O)C[C@H](O[C@@H]3C(O)C[C@@H](OC4CC[C@@]5(C)C6CC[C@]7(C)C(C8=CC(=O)OC8)CC[C@@]7(O)C6CC[C@@H]5C4)OC3C)OC2C)CC(O)[C@H]1O` (stereo partly drawn) it is “inactive”; for `COc1cc(OC)c2c(=O)c(-c3ccccc3)c(C)oc2c1OC` it is “inactive”. `Nc1ncnc2c1nc(Br)n2C1OC(CO)C(O)C1O` (stereo not drawn): the molecule was called inactive. Still for that read-out and setting: with `CN(N=O)C(=O)N[C@H]1C(O)C(O)C(CO)O[C@@H]1O` (stereo partly drawn) the entry was “inactive”. On the same count and under the same terms, with `C[C@]12CCC(=O)C=C1CCC1C2C(O)C[C@]2(C)C1CC[C@]2(O)C(=O)COC(=O)CCC(=O)O` (stereo partly drawn) the entry was “inactive”; with `Nc1nc2c(ncn2C2CC(O)C(CO)O2)c(=O)[nH]1` (stereo not drawn), “inactive”. Take `Cn1c(=O)[nH]c(=O)c2[nH]cnc21`: the outcome was inactive.
